# Test results reported in paper PMC5540273 (PLoS ONE, 2017).
# How the values were obtained:
# Conditions in all cases: concentration: 1 μM, replicates: in singlicate; n = 1
# SGK2 = tested on: SGK2
# SGK3 = tested on: SGK3
# SGK = tested on: SGK
# SIK2 = tested on: SIK2
# SIK = tested on: SIK
# SLK = tested on: SLK
# SNARK = tested on: T1, SNARK
# T1 construct: gene NUAK2
# SNRK = tested on: SNRK
# SRC = tested on: SRC
# SRMS = tested on: SRMS
# SRPK1 = tested on: SRPK1
# SRPK2 = tested on: SRPK2
# SRPK3 = tested on: SRPK3
# STK16 = tested on: STK16
# STK33 = tested on: STK33
# STK35 = tested on: STK35
# STK36 = tested on: STK36
# STK39 = tested on: STK39
# SYK = tested on: SYK
# SgK110 = tested on: SgK110
# 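Also: KINOMEscan kinase panel screen.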
Structure (SMILES),%Inh (SGK2),%Inh (SGK3),%Inh (SGK),%Inh (SIK2),%Inh (SIK),%Inh (SLK),%Inh (SNARK),%Inh (SNRK),%Inh (SRC),%Inh (SRMS),%Inh (SRPK1),%Inh (SRPK2),%Inh (SRPK3),%Inh (STK16),%Inh (STK33),%Inh (STK35),%Inh (STK36),%Inh (STK39),%Inh (SYK),%Inh (SgK110)
C[C@@H]1CC[C@H](C(=O)NC2CCCCC2)CN1c1cc(-c2ccc3c(N)n[nH]c3c2)nc(N)n1 [GSK2291363],0%,13%,0%,3%,29%,20%,31%,0%,3%,11%,77%,5%,36%,21%,57%,0%,0%,0%,37%,0%
Fc1cccc(CSc2nnc(-c3ccc4c(c3)CCO4)o2)c1,24%,9%,8%,0%,12%,5%,12%,10%,5%,0%,1%,0%,16%,0%,6%,0%,16%,16%,0%,13%
Cl.c1ccc(Cn2cnc3cc(Nc4ncnc5ccccc45)ccc32)cc1 [GW272142],0%,0%,0%,0%,0%,20%,0%,0%,0%,0%,19%,0%,0%,28%,0%,0%,0%,7%,11%,0%
COc1ccc(-c2cc3c(C)nc(N)nc3n([C@H]3CC[C@H](OCCO)CC3)c2=O)cn1,0%,17%,0%,5%,18%,0%,0%,0%,8%,1%,0%,0%,0%,0%,0%,8%,0%,0%,1%,25%
CN1C(=O)C(Nc2ccccc2)=C(c2ccccc2)C1=O [SB-300079],0%,11%,7%,7%,3%,0%,12%,0%,0%,21%,0%,0%,0%,0%,9%,0%,0%,0%,3%,0%
O=C(NCCNc1ccnc(Nc2ccc(F)cc2)n1)Nc1ccc2c(c1)OCO2 [GSK1379882],13%,7%,12%,0%,0%,0%,1%,0%,0%,0%,17%,24%,0%,23%,0%,0%,0%,12%,0%,0%
COc1ccc(Nc2nccc(N3CCC(NS(=O)(=O)c4ccc(NC(C)=O)cc4)C3)n2)cc1 (centres unmarked) [GSK1379729],14%,0%,10%,18%,2%,18%,2%,9%,6%,0%,35%,0%,63%,19%,10%,14%,3%,2%,35%,4%
Nc1nc(N)c2nc(-c3ccccc3)[nH]c2n1 [SKF-12778],18%,7%,15%,22%,17%,21%,19%,0%,19%,0%,37%,0%,22%,1%,19%,5%,0%,11%,43%,0%
COc1cccc(C2=C(Nc3cccc(C(=O)O)c3)C(=O)NC2=O)c1 [SB-390770],11%,48%,8%,7%,10%,35%,72%,0%,0%,0%,8%,24%,11%,8%,2%,12%,4%,0%,30%,3%
CCC(=O)c1c(-c2ccccc2)c2cc(Cl)ccc2c(=O)n1Cc1cc(C(=O)NC2CC2)n(C)n1,5%,10%,2%,55%,1%,0%,0%,0%,0%,0%,0%,19%,0%,6%,0%,51%,0%,13%,0%,11%
